# Structures can show the parent of a compound that is named as a salt.
# System: Danio rerio larvae (5 dpf)
# Assay: habituation (activity change first vs second 5 min of 1-s interval sound, period 17) minus DMSO control (percentage points); higher = larger habituation measure than DMSO larvae
# Conditions: 10 µM; exposure time: 3 h pre-incubation + 3 h imaging
# Experimental: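 Wild-type 5 dpf zebrafish larvae (n=48 per drug, 96-well plates, 28.5 °C) were exposed to Tocris FDA-approved library compounds at 10 µM (0.1% DMSO) for 3 h before and 3 h during imaging. Images were taken every 6 s during visual (moving coloured lines) and acoustic stimuli, and larvae were tracked with the DeepLabCut-based Z-LaP Tracker. Each behavioural measure is the treated-group mean minus the DMSO vehicle control mean (n=844), in percentage points. This mapping covers compounds with 4-character plate codes.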
row,Structure (SMILES),habituation
1,COC(c1ccccc1)(c1ccccc1)[C@H](Oc1nc(C)cc(C)n1)C(=O)O [Ambrisentan],4.59
2,CC1(C)O[C@@H]2[C@@H](CO[C@@]3(COS(N)(=O)=O)OC(C)(C)O[C@@H]23)O1 [Topiramate],-1.06
3,CC(C)(C(=O)c1cccnc1)c1cccnc1 [Metyrapone],0.481
4,CN(C)CCC[C@@]1(c2ccc(F)cc2)OCc2cc(C#N)ccc21 [Escitalopram oxalate],-6.32
5,CCCN(CCC)S(=O)(=O)c1ccc(C(=O)O)cc1 [Probenecid],3.79
6,O=C(Nc1c(Cl)cncc1Cl)c1ccc(OC(F)F)c(OCC2CC2)c1 [Roflumilast],-2.44
7,CC(C)CN(C[C@@H](O)[C@H](Cc1ccccc1)NC(=O)O[C@H]1CO[C@H]2OCC[C@H]21)S(=O)(=O)c1ccc(N)cc1 [Darunavir],0.657
8,OCCOCCN1CCN(C2=Nc3ccccc3Sc3ccccc32)CC1 [Quetiapine hemifumarate],-4.22
9,CCCCCCCCc1ccc(CCC(N)(CO)CO)cc1,-0.454
10,CC1CNc2c(cccc2S(=O)(=O)N[C@@H](CCCNC(=N)N)C(=O)N2CC[C@@H](C)C[C@@H]2C(=O)O)C1 (stereo not given in full) [Argatroban],-0.107
11,Cc1ccccc1C(=O)Nc1ccc(C(=O)N2CCCC(O)c3cc(Cl)ccc32)c(C)c1 (stereo not given) [Tolvaptan],2.26
12,Nc1nc2c(ncn2COCCO)c(=O)[nH]1 [Acyclovir],2.18
13,CC(C)c1ccc2oc3nc(N)c(C(=O)O)cc3c(=O)c2c1 [Amlexanox],-2.56
14,CCOC(=O)[C@H](CCc1ccccc1)N[C@H]1CCc2ccccc2N(CC(=O)O)C1=O [Benazepril hydrochloride],1.78
15,Cc1cccc(CN2CCN(C(c3ccccc3)c3ccc(Cl)cc3)CC2)c1 (stereo not given) [Meclizine dihydrochloride],-12.4
16,O=C1CCc2cc(OCCCCc3nnnn3C3CCCCC3)ccc2N1 [Cilostazol],0.0793
17,Cc1ccsc1C(=CCCN1CCC[C@@H](C(=O)O)C1)c1sccc1C [Tiagabine hydrochloride],6.37
18,Cc1c(-c2ccc(O)cc2)n(Cc2ccc(OCCN3CCCCCC3)cc2)c2ccc(O)cc12 [Bazedoxifene acetate],0.95
19,C[C@H](Cc1cc2c(c(C(N)=O)c1)N(CCCO)CC2)NCCOc1ccccc1OCC(F)(F)F [Silodosin],7.86
20,CCOc1nc2cccc(C(=O)O)c2n1Cc1ccc(-c2ccccc2-c2noc(=O)[nH]2)cc1 [Azilsartan],8.15

row,Structure (SMILES),habituation
1,COc1ccc(-c2ccc3cc(C(=O)O)ccc3c2)cc1C12CC3CC(CC(C3)C1)C2 [Adapalene],1.1
2,CC(C)[C@H]1CC[C@H](C(=O)N[C@H](Cc2ccccc2)C(=O)O)CC1 [Nateglinide],-2.04
3,Cc1ccc(NC(=O)c2ccc(CN3CCN(C)CC3)cc2)cc1Nc1nccc(-c2cccnc2)n1 [Imatinib mesylate],1.88
4,CCCCC1=NC2(CCCC2)C(=O)N1Cc1ccc(-c2ccccc2-c2nnn[nH]2)cc1 [Irbesartan],-1.18
5,COc1cccc2c1C(=O)c1c(O)c3c(c(O)c1C2=O)C[C@@](O)(C(=O)CO)C[C@@H]3O[C@H]1C[C@H](N)[C@H](O)[C@H](C)O1 [Doxorubicin hydrochloride],0.248
6,C[C@]12CC[C@@H]3c4ccc(O)cc4C[C@@H](CCCCCCCCC[S+]([O-])CCCC(F)(F)C(F)(F)F)[C@H]3[C@@H]1CC[C@@H]2O (stereo not given in full),-2.02
7,Nc1nc(Cl)nc2c1ncn2[C@@H]1O[C@H](CO)[C@@H](O)[C@@H]1F [Clofarabine],-1.06
8,CCOC(=O)N1CCC(=C2c3ccc(Cl)cc3CCc3cccnc32)CC1 [Loratidine],-7.35
9,NC(=O)c1ncn([C@@H]2O[C@H](CO)[C@@H](O)[C@H]2O)n1 [Ribavirin],0.859
10,CN1CCC[C@@H]1Cc1c[nH]c2ccc(CCS(=O)(=O)c3ccccc3)cc12 [Eletriptan hydrobromide],7.41
11,CC/C(=C(\c1ccccc1)c1ccc(OCCN(C)C)cc1)c1ccccc1 [Tamoxifen citrate],-7.1
12,CC1=Nc2ccc(Cl)cc2S(=O)(=O)N1 [Diazoxide],8.87
13,COc1c(C)c2c(c(O)c1C/C=C(\C)CCC(=O)O)C(=O)OC2 [Mycophenolic acid],1.82
14,CC#C[C@]1(O)CC[C@H]2[C@@H]3CCC4=CC(=O)CCC4=C3[C@@H](c3ccc(N(C)C)cc3)C[C@@]21C [Mifepristone],-3.13
15,NS(=O)(=O)Cc1noc2ccccc12 [Zonisamide],1.66
16,COCCCOc1cc(C[C@@H](C[C@H](N)[C@@H](O)C[C@H](C(=O)NCC(C)(C)C(N)=O)C(C)C)C(C)C)ccc1OC [Aliskiren hemifumarate],8.44
17,O=c1[nH]c(=O)n([C@H]2C[C@H](O)[C@@H](CO)O2)cc1C(F)(F)F [Trifluorothymidine],6.83
18,CC(=O)O[C@H]1C(=O)[C@@]2(C)[C@H]([C@H](OC(=O)c3ccccc3)[C@]3(O)C[C@H](OC(=O)[C@H](O)[C@@H](NC(=O)c4ccccc4)c4ccccc4)C(C)=C1C3(C)C)[C@]1(OC(C)=O)CO[C@@H]1C[C@@H]2O [Taxol],-3.28
19,COc1cc(Nc2c(C#N)cnc3cc(OCCCN4CCN(C)CC4)c(OC)cc23)c(Cl)cc1Cl [Bosutinib],1.4
20,Nc1cccc2c1CN(C1CCC(=O)NC1=O)C2=O (stereo not given) [Lenalidomide],-0.218
